# The source made the active and inactive calls. Unless noted, the rule behind the calls is not given here.
# Columns and labels:
# [1] = test system: Wnt5a (protein binding on small-molecule microarray); test: Wnt5a binders on small-molecule microarray, primary screen, biophysical, 635/667 nm fluorescence (AID 1142); conditions: 635 nm fluorescence, higher = more signal;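 note: fluorescence read at 667 nm with signal to noise per printed feature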
# [2] = cell viability in Huh7 cells, primary screen, cytotoxicity control for HCV replication inhibitor project, CellTiter-Glo luminescence, basal, 48 h (AID 1143); conditions: Huh7 HCV replicon, higher = more signal, called active from +8 up or from −8 down;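 note: Huh7 hepatoma cells carrying a hepatitis C replication reporter with no stimulus; test concentration not given here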
# [3] = P. aeruginosa biofilm formation inhibitors, primary screen, PAO1 strain, BacTiter-Glo luminescence, LB-PBS (AID 1144); conditions: 12 h, higher = more signal
# [4] = CREB reporter modulators without forskolin, primary screen, cell-based, PC12, CRE-LacZ reporter, unstimulated (AID 1145); conditions: no forskolin, luminescence, 4.5 h, higher = more signal, called active from +8 up or from −8 down
# [5] = CREB reporter modulators under forskolin, primary screen, cell-based, PC12, CRE-LacZ reporter, forskolin-stimulated (AID 1146); conditions: luminescence, 4.5 h, higher = more signal, called active from +8 up or from −8 down;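 note: PC12 cells with 6xCRE LacZ reporter stimulated by forskolin 10 µM; beta-galactosidase reporter signal reflecting CREB driven transcription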
# [6] = biological target: Streptavidin (Streptomyces avidinii) (UniProt P22629); test: streptavidin binders on small-molecule microarray, primary screen, artefact control for SMM compound annotation, biophysical, 635/667 nm fluorescence (AID 1147); conditions: streptavidin binding, higher = more signal;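 note: signal reflects streptavidin binding to arrayed compounds as a control protein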
# [7] = small-molecule binders of probe aInhba, primary screen, biochemical, small-molecule microarray, 635/667 nm fluorescence (AID 1148); conditions: higher = more signal;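 note: score merges 667nm spot fluorescence with signal-to-noise for antibody binding to printed compounds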
# [8] = biological target: Torsin-1A (Homo sapiens) (UniProt O14656); test: torsin A binders from cell lysate, primary screen, small-molecule microarray, wild-type, 635/667 nm (AID 1149); conditions: COS7 hTOR1A-WT lysate, 635 nm fluorescence, higher = more signal
# [9] = biological target: Torsin-1A (Homo sapiens) (UniProt O14656); test: small-molecule binders of mutant TOR1A in lysate, primary screen, cell lysate, small-molecule microarray, COS7 lysate, 635/667 nm fluorescence (AID 1150); conditions: COS7 hTOR1A mutant lysate, 635 nm fluorescence, higher = more signal;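 note: score pools 667 nm emission and signal to noise measuring lysate protein binding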
# [10] = test system: Sonic hedgehog protein (Shh); test: small-molecule binders of Shh protein, primary screen, biochemical, small-molecule microarray, 635/667 nm fluorescence (AID 1151); conditions: small-molecule microarray binding, 635 nm fluorescence; higher = more signal;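 note: Shh protein binding to compounds spotted on small-molecule microarray slides; score combines spot fluorescence intensity with signal-to-noise across triplicate slides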
# [11] = E. coli DRC41 culture turbidity changes, primary screen, E. coli filamentation inducer project, strain DRC41, OD650, 48 h (AID 1152);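 note: E. coli MC1000 strain DRC41 lacking acrAB efflux pump and sulA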; conditions: E. coli DRC41 (acrAB sulA), higher = more signal, called active from +8 up or from −8 down
# [12] = small-molecule binders of probe aLefty1, primary screen, biochemical, small-molecule microarray, 635/667 nm fluorescence (AID 1153); conditions: higher = more signal;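 note: score merges spot fluorescence with signal-to-noise ratio from the scanned slide images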
# [13] = PSAC antagonists in infected red cells, primary screen, cell-based, P. falciparum Indochina, OD700, 1 h (AID 1154); conditions: P. falciparum Indochina infected RBC osmotic lysis, higher = more signal, called active from +8 up or from −8 down
# [14] = PSAC antagonists in infected red cells, primary screen, cell-based, P. falciparum Indochina, OD700, 2 h (AID 1155);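 note: lysis reports solute entry through the parasite surface anion channel PSAC; channel blockers reduce lysis of infected cells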; conditions: P. falciparum Indochina infected erythrocytes, osmotic lysis OD700; higher = more signal, called active from +8 up or from −8 down
# [15] = osmotic lysis modulators in infected erythrocytes, primary screen, PSAC antagonist project, cell-based, P. falciparum Indochina, OD700, 3 h (AID 1156); conditions: higher = more signal, called active from +8 up or from −8 down
# [16] = PSAC antagonists in infected red cells, primary screen, cell-based, P. falciparum Indochina, OD700, 18 h (AID 1157); conditions: P. falciparum Indochina infected erythrocytes, osmotic lysis OD700, 18 h; higher = more signal, called active from +8 up or from −8 down
# [17] = modulators of S6 phosphorylation in cells, primary screen, cell-based, A549, cytoblot, luminescence, serum-stimulated (AID 1158); conditions: A549 phospho-S6 cytoblot, 5 h, higher = more signal;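 note: serum-stimulated A549 lung adenocarcinoma cells; signal is phosphorylated S6 detected by cytoblot immunostaining with HRP secondary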
# [18] = biological target: NADPH oxidase 2 (Homo sapiens) (UniProt P04839); test: NOX2-dependent H2O2 signal modulators, primary screen, NOX inhibitor project, cell-based, HEK293-NOX2, PMA-stimulated, Amplex Red fluorescence (AID 1159); conditions: 45 min, higher = more signal, called active from +8 up or from −8 down; note: test concentration not given here
# [19] = biological target: NADPH oxidase 4 (Homo sapiens) (UniProt Q9NPH5); test: NOX4-dependent H2O2 signal modulators, primary screen, NOX inhibitor project, cell-based, HEK293-NOX4, tetracycline-induced, Amplex Red fluorescence (AID 1160); conditions: 45 min, higher = more signal, called active from +8 up or from −8 down
# [20] = biological target: NADPH oxidase 5 (Homo sapiens) (UniProt Q96PH1); test: NOX5-dependent H2O2 signal modulators, primary screen, NOX inhibitor project, cell-based, HEK293-NOX5, Amplex Red fluorescence (AID 1161); conditions: HEK293-NOX5, ionomycin, 45 min, higher = more signal
# Chain of NADPH oxidase 5 (Homo sapiens) (Q96PH1 whole entry, looked up): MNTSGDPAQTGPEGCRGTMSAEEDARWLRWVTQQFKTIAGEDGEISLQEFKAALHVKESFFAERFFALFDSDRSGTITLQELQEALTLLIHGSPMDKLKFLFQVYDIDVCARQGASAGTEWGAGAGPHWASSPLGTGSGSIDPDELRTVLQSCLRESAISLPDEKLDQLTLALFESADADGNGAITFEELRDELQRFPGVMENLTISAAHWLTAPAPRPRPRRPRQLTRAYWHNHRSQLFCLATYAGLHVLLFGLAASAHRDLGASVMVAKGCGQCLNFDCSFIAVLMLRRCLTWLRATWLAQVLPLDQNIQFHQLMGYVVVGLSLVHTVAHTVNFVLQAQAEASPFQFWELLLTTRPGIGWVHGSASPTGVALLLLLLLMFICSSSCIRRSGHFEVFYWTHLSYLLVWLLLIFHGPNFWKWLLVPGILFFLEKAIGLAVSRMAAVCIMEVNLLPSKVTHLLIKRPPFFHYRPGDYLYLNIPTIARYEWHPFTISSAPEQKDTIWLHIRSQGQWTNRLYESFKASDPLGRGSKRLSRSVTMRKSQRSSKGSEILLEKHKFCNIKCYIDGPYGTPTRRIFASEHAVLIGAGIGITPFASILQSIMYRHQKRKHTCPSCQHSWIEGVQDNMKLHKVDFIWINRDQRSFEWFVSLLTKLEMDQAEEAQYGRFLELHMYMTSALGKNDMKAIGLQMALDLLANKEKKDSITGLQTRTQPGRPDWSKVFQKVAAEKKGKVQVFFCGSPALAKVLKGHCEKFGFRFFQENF
# Chain of NADPH oxidase 4 (Homo sapiens) (Q9NPH5 whole entry, looked up): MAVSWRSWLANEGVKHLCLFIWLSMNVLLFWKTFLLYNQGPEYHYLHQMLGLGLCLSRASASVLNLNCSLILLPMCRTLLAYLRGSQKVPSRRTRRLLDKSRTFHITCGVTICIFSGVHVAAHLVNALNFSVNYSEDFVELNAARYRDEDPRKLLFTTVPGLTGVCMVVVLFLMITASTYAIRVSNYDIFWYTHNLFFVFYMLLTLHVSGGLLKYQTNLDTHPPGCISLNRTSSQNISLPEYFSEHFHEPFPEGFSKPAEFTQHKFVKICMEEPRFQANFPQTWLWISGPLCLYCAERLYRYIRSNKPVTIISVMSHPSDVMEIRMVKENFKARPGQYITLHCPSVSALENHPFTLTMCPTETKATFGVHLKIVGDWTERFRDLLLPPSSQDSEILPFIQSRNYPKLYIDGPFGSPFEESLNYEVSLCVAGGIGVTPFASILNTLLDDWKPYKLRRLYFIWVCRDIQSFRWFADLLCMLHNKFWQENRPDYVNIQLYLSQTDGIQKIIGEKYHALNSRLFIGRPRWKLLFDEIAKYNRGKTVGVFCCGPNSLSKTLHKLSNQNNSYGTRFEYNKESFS
# Chain of Streptavidin (Streptomyces avidinii) (P22629 whole entry, looked up): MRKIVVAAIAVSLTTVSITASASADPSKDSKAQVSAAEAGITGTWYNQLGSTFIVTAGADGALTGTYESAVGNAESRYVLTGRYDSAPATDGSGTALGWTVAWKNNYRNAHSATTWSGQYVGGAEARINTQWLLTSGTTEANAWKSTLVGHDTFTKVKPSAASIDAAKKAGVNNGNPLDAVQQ
# Chain of Torsin-1A (Homo sapiens) (O14656 whole entry, looked up): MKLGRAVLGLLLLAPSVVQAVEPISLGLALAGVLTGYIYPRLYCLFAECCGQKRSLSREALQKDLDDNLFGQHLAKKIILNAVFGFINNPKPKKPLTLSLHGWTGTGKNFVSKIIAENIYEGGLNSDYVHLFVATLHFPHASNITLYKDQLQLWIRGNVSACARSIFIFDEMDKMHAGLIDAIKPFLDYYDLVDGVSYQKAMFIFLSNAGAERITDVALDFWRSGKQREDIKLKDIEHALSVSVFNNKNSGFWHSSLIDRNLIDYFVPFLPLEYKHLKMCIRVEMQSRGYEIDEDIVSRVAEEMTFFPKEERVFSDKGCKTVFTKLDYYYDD
# Chain of NADPH oxidase 2 (Homo sapiens) (P04839 whole entry, looked up): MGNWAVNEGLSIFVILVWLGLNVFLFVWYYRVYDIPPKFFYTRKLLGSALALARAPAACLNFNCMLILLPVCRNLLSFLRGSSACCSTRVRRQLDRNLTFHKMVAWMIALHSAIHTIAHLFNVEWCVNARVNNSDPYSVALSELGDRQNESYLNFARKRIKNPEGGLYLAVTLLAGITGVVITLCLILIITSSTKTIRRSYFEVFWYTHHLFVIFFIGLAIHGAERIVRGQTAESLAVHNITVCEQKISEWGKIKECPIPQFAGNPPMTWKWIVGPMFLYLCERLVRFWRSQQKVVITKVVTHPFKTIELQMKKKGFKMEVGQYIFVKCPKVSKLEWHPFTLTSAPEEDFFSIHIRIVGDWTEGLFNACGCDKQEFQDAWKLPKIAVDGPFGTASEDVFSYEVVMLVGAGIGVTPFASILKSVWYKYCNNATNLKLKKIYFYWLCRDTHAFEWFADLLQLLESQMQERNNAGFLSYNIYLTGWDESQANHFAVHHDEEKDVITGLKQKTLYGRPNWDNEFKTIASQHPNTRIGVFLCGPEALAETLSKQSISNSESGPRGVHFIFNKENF
structure (smiles),measurement,setting,value
CC(=O)OC[C@H]1O[C@H](C#Cc2ccccc2)C=C[C@@H]1OC(C)=O,composite z-score,[1],-0.118
same,z-score,[2],-2.96 (inactive)
same,z-score,[3],0.908 (inactive)
same,z-score,[4],-0.256 (inactive)
same,z-score,[5],3.76 (inactive)
same,composite z-score,[6],0.0752
same,composite z-score,[7],-0.182
same,composite z-score,[8],0.398
same,composite z-score,[9],-0.0454
same,composite z-score,[10],0.337
same,z-score,[11],0.714 (inactive)
same,composite z-score,[12],-0.234
same,z-score,[13],1.12 (inactive)
same,z-score,[14],-0.08 (inactive)
same,z-score,[15],-0.0923 (inactive)
same,z-score,[16],-0.219 (inactive)
same,z-score,[17],-0.283
same,z-score,[18],1.61 (inactive)
same,z-score,[19],0.415 (inactive)
same,z-score,[20],1.54
CCOC(=O)NN=C1C[C@@H](O)[C@@H](O)[C@@H]2[C@@H]3C(=O)N([C@@H](C)c4ccccc4)C(=O)[C@@H]3CC[C@@H]12,composite z-score,[1],0.229
same,z-score,[2],0.261 (inactive)
same,z-score,[3],-0.353 (inactive)
same,z-score,[4],-0.475 (inactive)
same,z-score,[5],-0.14 (inactive)
same,composite z-score,[6],-0.468
same,composite z-score,[7],-0.0313
same,composite z-score,[8],2.58
same,composite z-score,[9],2.5
same,composite z-score,[10],1.37
same,z-score,[11],-0.0718 (inactive)
same,composite z-score,[12],-0.0523
same,z-score,[13],-0.308 (inactive)
same,z-score,[14],0.0095 (inactive)
same,z-score,[15],-0.611 (inactive)
same,z-score,[16],-0.0871 (inactive)
same,z-score,[17],-0.25
same,z-score,[18],-0.819 (inactive)
same,z-score,[19],0.589 (inactive)
same,z-score,[20],-0.143
O=C1C2=CC[C@H]3C(=O)N(c4cccc(Oc5ccccc5)c4)C(=O)[C@H]3[C@H]2[C@H](O)[C@@H]2O[C@H]12,composite z-score,[1],0.0049
same,z-score,[2],-6.01 (inactive)
same,z-score,[3],0.478 (inactive)
same,z-score,[4],0.699 (inactive)
same,z-score,[5],19.7 (active)
same,composite z-score,[6],0.284
same,composite z-score,[7],-0.239
same,composite z-score,[8],0.181
same,composite z-score,[9],-0.111
same,composite z-score,[10],0.264
same,z-score,[11],-0.462 (inactive)
same,composite z-score,[12],-0.103
same,z-score,[13],-0.0001 (inactive)
same,z-score,[14],-0.295 (inactive)
same,z-score,[15],-0.081 (inactive)
same,z-score,[16],0.157 (inactive)
same,z-score,[17],-0.194
same,z-score,[18],0.042 (inactive)
same,z-score,[19],0.605 (inactive)
same,z-score,[20],0.4
COC(=O)[C@H](C)NC(=O)CCC1CC(OC(=O)NCc2ccc3c(c2)OCO3)CC2(CCCC(COC(=O)NCc3cccc(C(F)(F)F)c3)O2)O1 (stereo not given in full),composite z-score,[1],-0.0362
same,z-score,[2],-0.109 (inactive)
same,z-score,[3],-0.0589 (inactive)
same,z-score,[4],-0.794 (inactive)
same,z-score,[5],-0.631 (inactive)
same,composite z-score,[6],0.634
same,composite z-score,[7],0.0852
same,composite z-score,[8],0.703
same,composite z-score,[9],0.279
same,composite z-score,[10],1.28
same,z-score,[11],-0.39 (inactive)
same,composite z-score,[12],-0.045
same,z-score,[13],0.598 (inactive)
same,z-score,[14],-0.529 (inactive)
same,z-score,[15],0.262 (inactive)
same,z-score,[16],-0.239 (inactive)
same,z-score,[17],0.0036
same,z-score,[18],1.5 (inactive)
same,z-score,[19],0.971 (inactive)
same,z-score,[20],1.15
CC(C)CON=C1C[C@@H](O)[C@@H](O)[C@@H]2[C@@H]3C(=O)N(c4cccc(Oc5ccccc5)c4)C(=O)[C@@H]3CC[C@@H]12,composite z-score,[1],0.0462
same,z-score,[2],-1.26 (inactive)
same,z-score,[3],0.272 (inactive)
same,z-score,[4],-0.11 (inactive)
same,z-score,[5],0.0421 (inactive)
same,composite z-score,[6],0.977
same,composite z-score,[7],-0.016
same,composite z-score,[8],0.486
same,composite z-score,[9],0.181
same,composite z-score,[10],1.7
same,z-score,[11],-0.211 (inactive)
same,composite z-score,[12],-0.321
same,z-score,[13],2.34 (inactive)
same,z-score,[14],-0.696 (inactive)
same,z-score,[15],1.07 (inactive)
same,z-score,[16],-1.36 (inactive)
same,z-score,[17],0.6
same,z-score,[18],-0.191 (inactive)
same,z-score,[19],0.352 (inactive)
same,z-score,[20],-0.51
O=C1C[C@@H](O)[C@@H](O)[C@@H]2[C@@H]3C(=O)N(c4cccc(Oc5ccccc5)c4)C(=O)[C@@H]3CC[C@H]12,composite z-score,[1],0.114
same,z-score,[2],0.393 (inactive)
same,z-score,[3],0.247 (inactive)
same,z-score,[4],2.51 (inactive)
same,z-score,[5],0.287 (inactive)
same,composite z-score,[6],0.0742
same,composite z-score,[7],-0.183
same,composite z-score,[8],0.162
same,composite z-score,[9],0.331
same,composite z-score,[10],0.669
same,z-score,[11],-0.367 (inactive)
same,composite z-score,[12],0.0446
same,z-score,[13],0.429 (inactive)
same,z-score,[14],0.0618 (inactive)
same,z-score,[15],-0.195 (inactive)
same,z-score,[16],-0.0653 (inactive)
same,z-score,[17],-0.875
same,z-score,[18],-0.0166 (inactive)
same,z-score,[19],0.6 (inactive)
same,z-score,[20],0.124
CCCCC#C[C@@H]1C=C[C@H](Oc2ccc(C(=O)OC)cc2)[C@@H](COC(=O)OCC)O1,composite z-score,[1],0.769
same,z-score,[2],-4.3 (inactive)
same,z-score,[3],0.0612 (inactive)
same,z-score,[4],0.291 (inactive)
same,z-score,[5],1.13 (inactive)
same,composite z-score,[6],0.25
same,composite z-score,[7],-0.128
same,composite z-score,[8],0.346
same,composite z-score,[9],0.358
same,composite z-score,[10],1.12
same,z-score,[11],0.0015 (inactive)
same,composite z-score,[12],-0.0559
same,z-score,[13],5.53 (inactive)
same,z-score,[14],1.38 (inactive)
same,z-score,[15],0.77 (inactive)
same,z-score,[16],0.0033 (inactive)
same,z-score,[17],0.164
same,z-score,[18],1.82 (inactive)
same,z-score,[19],0.725 (inactive)
same,z-score,[20],1.03
O=c1n(Cc2cc3c(cc2Cl)OCO3)c(=O)n2n1CC[C@@H]1C(=NOCc3ccccc3)[C@H]3O[C@H]3[C@@H](O)[C@@H]12,composite z-score,[1],0.141
same,z-score,[2],-0.742 (inactive)
same,z-score,[3],0.692 (inactive)
same,z-score,[4],0.16 (inactive)
same,z-score,[5],1.87 (inactive)
same,composite z-score,[6],0.767
same,composite z-score,[7],-0.0509
same,composite z-score,[8],0.582
same,composite z-score,[9],0.223
same,composite z-score,[10],0.365
same,z-score,[11],0.112 (inactive)
same,composite z-score,[12],-0.055
same,z-score,[13],0.99 (inactive)
same,z-score,[14],-1.13 (inactive)
same,z-score,[15],0.434 (inactive)
same,z-score,[16],-2.49 (inactive)
same,z-score,[17],1.63
same,z-score,[18],-0.641 (inactive)
same,z-score,[19],0.153 (inactive)
same,z-score,[20],0.615
CCc1cc2c(nc1CC)CCN(CCC(C)=NOC[C@H]1O[C@H](c3ccccc3)C=C[C@@H]1Oc1ccc(OC)cc1)C2,composite z-score,[1],-0.363
same,z-score,[2],-4.11 (inactive)
same,z-score,[3],-1.57 (inactive)
same,z-score,[4],5.73 (inactive)
same,z-score,[5],0.28 (inactive)
same,composite z-score,[6],2.21
same,composite z-score,[7],-0.0093
same,composite z-score,[8],0.15
same,composite z-score,[9],0.274
same,composite z-score,[10],0.839
same,z-score,[11],-0.563 (inactive)
same,composite z-score,[12],-0.0003
same,z-score,[13],6.37 (inactive)
same,z-score,[14],-0.735 (inactive)
same,z-score,[15],2.37 (inactive)
same,z-score,[16],-1.62 (inactive)
same,z-score,[17],1.18
same,z-score,[18],-1.83 (inactive)
same,z-score,[19],-0.845 (inactive)
same,z-score,[20],-2.68

# Source: PubChem BioAssay
